Counter-ions that a name gives are not always drawn.
Experiments:
Settings in all cases: incubation time: 27 h, anaerobic, 37 °C;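 for the amine columns active = adjusted P below 0.05 in both replicates with a change the same way and a mean fold change under 0.8 or over 1.25; inactive = the rest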
[1] = test system: Escherichia coli IAI1; experiment: growth (OD595) fold change vs plate DMSO controls (fold change (ratio)); higher = more growth
How it was run: (§1)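 Absorbance at 595 nm was read after shaking the anaerobic mGAM cultures, which had grown in 96-well plates for 27 h at 37 °C. After blank subtraction and background correction against 20 µM compound solutions in water, a calibration factor of 5 gave OD values. Growth is the fold change against the median of the plate's DMSO controls. Values are the mean of 2 biological replicates, with fold changes above 1.5 set to NA.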

[2] = test system: Klebsiella aerogenes DSM 30053; experiment: as above
How it was run: as §1

[3] = test system: Ruminococcus gnavus DSM 108212; experiment: as above
How it was run: as §1

[4] = test system: Klebsiella aerogenes DSM 30053; experiment: fold change of Histamine concentration vs plate DMSO controls (fold change (ratio)); higher = more amine produced, active = hit call of the paper (significant change in both replicates, either direction)
How it was run: (§2)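 Amines were quantified by LC–triple-quadrupole MS in dynamic MRM mode against external calibration curves, with drift correction within each batch. The samples were whole anaerobic mGAM cultures of four gut bacterial strains, grown for 27 h at 37 °C in 80 µL wells and extracted with cold acetonitrile/methanol with 0.1% formic acid, then centrifuged. Values are reported as fold change over DMSO controls on the same plate. The mean of 2 biological replicates is given.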

[5] = test system: Ruminococcus gnavus DSM 108212; experiment: fold change of Tryptamine concentration vs plate DMSO controls (fold change (ratio)); higher = more amine produced, active = hit call of the paper (significant change in both replicates, either direction)
How it was run: as §2

[6] = test system: Escherichia coli IAI1; experiment: fold change of Putrescine concentration vs plate DMSO controls (fold change (ratio)); higher = more amine produced, active = hit call of the paper (significant change in both replicates, either direction)
How it was run: as §2

[7] = test system: Klebsiella aerogenes DSM 30053; experiment: as above
How it was run: as §2

[8] = test system: Escherichia coli IAI1; experiment: fold change of Cadaverine concentration vs plate DMSO controls (fold change (ratio)); higher = more amine produced, active = hit call of the paper (significant change in both replicates, either direction)
How it was run: as §2

[9] = test system: Klebsiella aerogenes DSM 30053; experiment: as above
How it was run: as §2

[10] = test system: Ruminococcus gnavus DSM 108212; experiment: fold change of 2-Phenylethylamine concentration vs plate DMSO controls (fold change (ratio)); higher = more amine produced, active = hit call of the paper (significant change in both replicates, either direction)
How it was run: as §2

[11] = test system: Clostridium sporogenes DSM 1664; experiment: growth (OD595) fold change vs plate DMSO controls (fold change (ratio)); higher = more growth
How it was run: as §1

[12] = test system: Clostridium sporogenes DSM 1664; experiment: fold change of Tryptamine concentration vs plate DMSO controls (fold change (ratio)); higher = more amine produced, active = hit call of the paper (significant change in both replicates, either direction)
How it was run: as §2

Row | Compound | growth [1] | growth [2] | growth [3] | fold change of Histamine concentration [4] | fold change of Tryptamine concentration [5] | fold change of Putrescine concentration [6] | fold change of Putrescine concentration [7] | fold change of Cadaverine concentration [8] | fold change of Cadaverine concentration [9] | fold change of 2-Phenylethylamine concentration [10] | growth [11] | fold change of Tryptamine concentration [12]
1 | O=C(O)c1cn(C2CC2)c2cc(N3CCNCC3)c(F)cc2c1=O [Ciprofloxacin hydrochloride monohydrate] (20 µM) | 0 | 0 | 0.342 | 0.0661 (active) | 0.796 (inactive) | 0.53 (inactive) | 0.573 (inactive) | 0.176 (active) | 0.938 (inactive) | 0.863 (inactive) |  | 
2 | COc1c(N2C[C@@H]3CCCN[C@@H]3C2)c(F)cc2c(=O)c(C(=O)O)cn(C3CC3)c12 [Moxifloxacin] (20 µM) | 0.0497 | 0.193 | 0.00485 | 0.256 (active) | 0.205 (active) | 0.828 (inactive) | 0.915 (inactive) | 0.236 (active) | 0.982 (inactive) | 0.215 (active) |  | 
3 | CCn1cc(C(=O)O)c(=O)c2cc(F)c(N3CCN(C)CC3)cc21 [Pefloxacin] (20 µM) | 0.0501 | 0.198 | 1.13 | 0.127 (active) | 0.915 (inactive) | 0.793 (inactive) | 1.05 (inactive) | 0.204 (active) | 0.972 (inactive) | 0.91 (inactive) |  | 
4 | O=C1C(=O)c2ccccc2C(O)=C1C1CCC(c2ccc(Cl)cc2)CC1 (centres undefined) [Atovaquone] (20 µM) | 1.02 | 1.07 |  | 1.01 (inactive) | 0.753 (active) | 0.973 (inactive) | 1.03 (inactive) | 0.989 (inactive) | 1 (inactive) | 0.747 (active) | 1.24 | 0.793 (inactive)
5 | C#C[C@]1(O)CC[C@H]2[C@@H]3CCC4=CCCC[C@@H]4[C@H]3CC[C@@]21C [Lynestrenol] (20 µM) | 1.17 | 1.02 |  | 1.06 (inactive) | 0.985 (inactive) | 1.13 (inactive) | 1.02 (inactive) | 0.997 (inactive) | 0.989 (inactive) | 1.01 (inactive) | 0.94 | 0.947 (inactive)
6 | CCOC(=O)C1=C(C)NC(C)=C(C(=O)OC)C1c1cccc(Cl)c1Cl (centres undefined) [Felodipine] (20 µM) | 1.09 | 1.04 | 0.215 | 0.96 (inactive) | 0.876 (inactive) | 1.04 (inactive) | 0.97 (inactive) | 0.893 (inactive) | 1.01 (inactive) | 0.903 (inactive) |  | 
7 | OC(c1cc(C(F)(F)F)nc2c(C(F)(F)F)cccc12)C1CCCCN1 (centres undefined) [Mefloquine hydrochloride] (20 µM) | 0.858 | 0.808 | 1 |  |  |  |  |  |  |  | 0.869 | 
8 | CC/C(=C(\c1ccccc1)c1ccc(OCCN(C)C)cc1)c1ccccc1 [Tamoxifen citrate] (20 µM) | 1.06 | 1.02 |  | 0.918 (inactive) | 0.657 (active) | 1.06 (inactive) | 0.989 (inactive) | 1.05 (inactive) | 1 (inactive) | 0.738 (inactive) | 1.11 | 0.977 (inactive)
9 | CN(CCOc1ccc(NS(C)(=O)=O)cc1)CCc1ccc(NS(C)(=O)=O)cc1 [Dofetilide] (20 µM) | 0.972 | 1.03 | 0.827 | 1 (inactive) | 1.04 (inactive) | 0.989 (inactive) | 0.984 (inactive) | 1.05 (inactive) | 1 (inactive) | 0.998 (inactive) |  | 
10 | CC(C)Cc1ccc([C@H](C)C(=O)O)cc1 [(S,+) Ibuprofen] (20 µM) | 0.797 | 1.16 | 0.974 | 0.925 (inactive) | 1.06 (inactive) | 0.854 (inactive) | 1.03 (inactive) | 1.06 (inactive) | 1.04 (inactive) | 1.11 (inactive) |  | 
11 | COc1cc(Cc2cnc(N)nc2N)cc(OC)c1OC [Trimethoprim] (20 µM) | 0.272 | 0.472 |  | 0.522 (active) | 0.895 (inactive) | 0.829 (inactive) | 1.22 (inactive) | 1.78 (active) | 1 (inactive) | 0.84 (inactive) | 1.03 | 0.974 (inactive)
12 | C=C[C@H]1CN2CC[C@H]1C[C@@H]2[C@@H](O)c1ccnc2ccc(OC)cc12 [Quinidine hydrochloride monohydrate] (20 µM) | 1.01 | 0.966 | 0.981 | 1.11 (inactive) | 0.978 (inactive) | 0.986 (inactive) | 1.05 (inactive) | 0.921 (inactive) | 0.987 (inactive) | 1 (inactive) |  | 
13 | CCC(C)C(C(=O)OCC[N+](C)(CC)CC)c1ccccc1 (centres undefined) [Valethamate bromide] (20 µM) |  |  |  | 1.03 (inactive) | 0.996 (inactive) | 1.05 (inactive) | 1.02 (inactive) | 1.03 (inactive) | 1 (inactive) | 0.963 (inactive) |  | 0.963 (inactive)
14 | C[C@H]1[C@H](NC(=O)/C(=N\OC(C)(C)C(=O)O)c2csc(N)n2)C(=O)N1S(=O)(=O)O [Aztreonam] (20 µM) | 1.04 | 0.662 | 1.04 | 0.865 (inactive) | 1.05 (inactive) | 0.86 (inactive) | 1.13 (inactive) | 1.03 (inactive) | 1.06 (inactive) | 1.04 (inactive) |  | 
15 | C[C@H]1COc2c(N3CCN(C)CC3)c(F)cc3c(=O)c(C(=O)O)cn1c23 [Levofloxacin] (20 µM) | 0.012 | 0.11 |  | 0.107 (active) | 0.755 (active) | 0.521 (active) | 0.657 (active) | 0.226 (active) | 0.953 (inactive) | 0.823 (inactive) | 0.012 | 0.0435 (active)
16 | CC(C)/N=c1\cc2n(-c3ccc(Cl)cc3)c3ccccc3nc-2cc1Nc1ccc(Cl)cc1 [Clofazimine] (20 µM) | 1.03 | 1.04 |  | 0.999 (inactive) | 0.637 (active) | 1.04 (inactive) | 1.04 (inactive) | 1 (inactive) | 1.03 (inactive) | 0.727 (active) | 0.239 | 0.0321 (active)
17 | C[C@@H]1CN(c2c(F)c(N)c3c(=O)c(C(=O)O)cn(C4CC4)c3c2F)C[C@H](C)N1 [Sparfloxacin] (20 µM) | 0.0499 | 0.286 |  | 0.286 (active) | 0.763 (active) | 0.942 (inactive) | 1.16 (inactive) | 0.264 (active) | 0.973 (inactive) | 0.829 (inactive) | 0.0221 | 0.0593 (active)
18 | Cc1noc(NS(=O)(=O)c2ccc(N)cc2)c1C [Sulfisoxazole] (20 µM) | 1.03 | 1.02 | 1.13 | 1.07 (inactive) | 1.01 (inactive) | 1.03 (inactive) | 1.02 (inactive) | 1.04 (inactive) | 1.01 (inactive) | 1 (inactive) |  | 
19 | COc1ccc(CCN(C)CCCC(C#N)(c2ccc(OC)c(OC)c2)C(C)C)cc1OC (centres undefined) [Verapamil hydrochloride] (20 µM) | 1.13 | 0.758 | 1.01 | 0.942 (inactive) | 0.992 (inactive) | 1.05 (inactive) | 0.906 (inactive) | 0.978 (inactive) | 0.972 (inactive) | 0.95 (inactive) |  | 
20 | CO/N=C(\C(=O)N[C@@H]1C(=O)N2C(C(=O)O)=C(C[N+]3(C)CCCC3)CS[C@H]12)c1csc(N)n1 [Cefepime hydrochloride] (20 µM) | 0 | 0.484 | 0 | 0.119 (active) | 0.0466 (active) | 0.285 (active) | 0.361 (active) | 0.884 (inactive) | 1.11 (inactive) | 0.0523 (active) |  | 
21 | Clc1ccccc1CN1CCc2sccc2C1 [Ticlopidine hydrochloride] (20 µM) | 0.944 | 0.958 | 1.18 | 1.01 (inactive) | 0.983 (inactive) | 1.01 (inactive) | 0.989 (inactive) | 0.934 (inactive) | 0.98 (inactive) | 0.977 (inactive) |  | 
22 | COc1cc2nc(N3CCN(C(=O)c4ccco4)CC3)nc(N)c2cc1OC [Prazosin hydrochloride] (20 µM) | 1.09 | 0.998 | 0.986 | 1.01 (inactive) | 0.924 (inactive) | 1.16 (inactive) | 1.02 (inactive) | 0.968 (inactive) | 1 (inactive) | 0.939 (inactive) |  | 
23 | C[C@H](CS)C(=O)N1CCC[C@H]1C(=O)O [Captopril] (20 µM) | 0.976 | 1 | 0.851 | 1.01 (inactive) | 1.04 (inactive) | 0.963 (inactive) | 1 (inactive) | 1.01 (inactive) | 1 (inactive) | 1.04 (inactive) |  | 
24 | CCN1CCN(C(=O)N[C@@H](C(=O)N[C@@H]2C(=O)N3C(C(=O)O)=C(CSc4nnnn4C)CS[C@H]23)c2ccc(O)cc2)C(=O)C1=O [Cefoperazone dihydrate] (20 µM) | 0.0154 | 0.724 | 0.0225 | 0.472 (active) | 0.0363 (active) | 0.451 (inactive) | 0.86 (inactive) | 1.36 (inactive) | 1.13 (inactive) | 0.0394 (active) |  | 
25 | Nc1nc2c(ncn2COCCO)c(=O)[nH]1 [Acyclovir] (20 µM) | 1.05 | 1 | 1.42 | 1.02 (inactive) | 1.15 (inactive) | 1.03 (inactive) | 0.983 (inactive) | 1 (inactive) | 1.05 (inactive) | 1.15 (inactive) |  | 
